Data reported in ChEMBL document CHEMBL3433997, “St. Jude Leishmania screening dataset” (2016).

Experiments:
Assay type in all cases: functional
[1] = target: Solute carrier family 2, facilitated glucose transporter member 1 (Homo sapiens) (UniProt P11166); assay: ST_JUDE_LEISH: Cytotoxicity at 2uM final concentration against transgenic Leishmania Mexicana promastigotes LmGLUT1 that are glucose transport deficient and complemented with the human glucose transporter GLUT1. Activity is measured by DNA content using SYBR green in vitro
[2] = target: Hexose transporter 1 (Plasmodium falciparum) (UniProt O97467); assay: ST_JUDE_LEISH: Cytotoxicity at 2uM final concentration against transgenic Leishmania Mexicana promastigotes LmPfHT that are glucose transport deficient and complemented with the Plasmodium falciparum hexose transporter. Activity is measured by DNA content using SYBR green in vitro
[3] = target: Glucose transporter (Leishmania mexicana) (UniProt O61059); assay: ST_JUDE_LEISH: Cytotoxicity at 2uM final concentration against transgenic Leishmania Mexicana promastigotes LmGT2 that are glucose transport deficient and complemented with the L. Mexicana glucose transporter 2. Activity is measured by DNA content using SYBR green in vitro

Sequence of Solute carrier family 2, facilitated glucose transporter member 1 (Homo sapiens) (P11166 whole entry): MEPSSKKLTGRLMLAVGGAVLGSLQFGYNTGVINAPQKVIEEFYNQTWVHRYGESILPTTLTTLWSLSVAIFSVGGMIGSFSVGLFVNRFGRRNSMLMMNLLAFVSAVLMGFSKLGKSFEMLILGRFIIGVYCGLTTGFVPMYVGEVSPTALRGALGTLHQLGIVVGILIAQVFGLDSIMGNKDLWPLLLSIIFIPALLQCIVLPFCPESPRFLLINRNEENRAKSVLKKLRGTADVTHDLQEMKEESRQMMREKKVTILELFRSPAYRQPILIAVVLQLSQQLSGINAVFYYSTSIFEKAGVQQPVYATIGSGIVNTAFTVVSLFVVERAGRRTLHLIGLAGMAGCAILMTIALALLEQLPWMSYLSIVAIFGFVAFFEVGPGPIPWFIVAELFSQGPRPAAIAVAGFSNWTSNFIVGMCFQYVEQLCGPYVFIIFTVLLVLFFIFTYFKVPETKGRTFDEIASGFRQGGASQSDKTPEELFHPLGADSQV

Structure (SMILES) | inhibition [1] [%] | inhibition [2] [%] | inhibition [3] [%]
COc1ccc(C(=O)Nc2ccc(Cl)cc2C(=O)Nc2ccncc2)cc1 | 4.33 | 3.94 | -0.77
c1cc(-c2cc3ccc(C4=NCCN4)cc3[nH]2)ccc1C1=NCCN1 | 1.68 | 2.57 | 0.39
CCOC(=O)N1CCN(CCCCCNc2cc(C)nc(NC(=N)Nc3ccc(Cl)cc3)n2)CC1 | 6.99 | 8.05 | 6.08
O=C(Nc1ccc2nc3n(c(=O)c2c1)CCCCC3)C(=O)N1CCC(Cc2ccccc2)CC1 | -0.67 | 0.77 | -0.44
NC(=O)c1cccc(Nc2nccc(Nc3ccc(Oc4c(Cl)cccc4Cl)c(Cl)c3)n2)c1 | 9.27 | 9.62 | 2.92
Fc1ccc2cc(C=Cc3ccncc3)[nH]c2c1 | 2.24 | 4.09 | 0.56
COc1c(C2CCN(CCCCNC(=O)c3cc(-c4ccc(C#N)cc4)n[nH]3)CC2)ccc2c1CCCC2 | -0.72 | 0.62 | 1.75
CCCN(CCC)S(=O)(=O)c1ccc(C(=O)Nc2nc3ccc(-c4cc(=O)[nH]c(Nc5ccccc5Cl)n4)cc3[nH]2)cc1 | 4.09 | 5.1 | 4.26
Cc1cc(C(=O)NC2CCN(Cc3ccccc3)CC2)ccc1-c1nc2ccc(C(F)(F)F)cc2[nH]1 | 3.67 | 2.1 | 3.25
COc1ccc(CN2CCCN(Cc3ccc(C(=O)Nc4ccc(Cl)cc4)cc3)CC2)cc1 | 4.35 | 5.51 | 6.65
CCCCCCC(C)c1cc(O)c2c(c1)OC(=O)CC2(CC)c1ccccn1 (stereo not drawn) | 1.55 | 3.13 | 1.77
COc1cc(NC(=O)c2c(-c3c(F)cccc3Cl)noc2C)c(OC)cc1Cl | -2.64 | -1.52 | -4.01
N#Cc1ccc2c(c1)CCN(CCC1CCC(NC(=O)c3ccc(-c4ccccn4)s3)CC1)CC2 (stereo not drawn) | 13.3 | 9.45 | 9.9
CC(=O)Nc1nc(C)c(-c2csc(Nc3ccc(Cl)cc3)n2)s1 | -0.76 | -1.35 | -2.23
N=C(N)c1cc(Cl)cc(NC(=O)Nc2cc(Cl)cc(C(=N)N)c2)c1 | 2.37 | 1.25 | 1.53
O=C(Nc1ccc2c(c1)CCN2C1CCN(Cc2ccc(O)cc2)C1)c1ccco1 (stereo not drawn) | 0.95 | 2.04 | -0.34
CCc1nc(N)nc(N)c1-c1ccc(C(C)C)cc1 | 2.65 | 2.31 | 2.86
CN(C)CCCN1C(=O)c2[nH]nc(-c3ccc(Cl)cc3O)c2C1c1ccc(Cl)cc1 (stereo not drawn) | 0.82 | 0.66 | 1.69
COc1ccc(CN2CCC(CNCC(c3ccccc3)c3ccccc3)CC2)cc1 | 3.54 | 3.87 | 2.23
CC(C)c1ccc(NC(=O)N2CCc3ccc(OCCN(C(C)C)C(C)C)cc32)c(Br)c1 | -3.12 | 0.76 | 1.63
CN(C)CCCOc1ccc(CNCC(C)(C)c2nc(-c3ccc(Cl)c(O)c3)c(-c3ccncc3)[nH]2)cc1 | 3.39 | 1.89 | 2.83
CCc1c[nH]c2c(N3CCCC3=O)cc(C(=O)N[C@@H](Cc3ccccc3)[C@H](O)CNC(C)(C)c3cccc(OC)c3)cc12 | -0.15 | 1.3 | 1.9
CCOC(=O)c1cnc2c(OC)cc(OC)c(Cl)c2c1Nc1ccccc1 | 5.44 | 4.89 | 6.19
O=C(Nc1ccc(-c2cccc(-c3nc4cc(C(F)(F)F)ccc4[nH]3)c2)cc1)c1ccncc1 | 0.97 | 1.99 | 1.87

Structure (SMILES) | inhibition [1] [%] | inhibition [2] [%] | inhibition [3] [%]
Cc1cc2[nH]c(-c3ccc(C(=O)NCCCN4CCN(c5cccc(Cl)c5)CC4)cc3F)nc2cc1Cl | -0.3 | 0.43 | -0.02
O=C(NC(=O)c1ccccc1O)c1ccccc1O | -0.08 | 0.7 | 0.89
COc1ccc(CNC(=N)Nc2nc(-c3ccc(OCCCn4ccnc4)cc3)cs2)cc1 | 10.6 | 7.44 | 2.73
COc1ccc(-c2cccc(NC(=O)c3ccc(Cl)cc3)c2)cc1CN1CCCN(C)CC1 | 7.89 | 8.76 | 7.23
O=C(Nc1ccc(C(F)(F)F)cc1)c1cccc(S(=O)(=O)NC2CCN(CC3CCCCC3)C2)c1 (stereo not drawn) | 2.01 | 0.63 | 0.63
Cc1ccc(CN2CCCN(Cc3cccc(NC(=O)c4ccc(-c5ccccc5)cc4)c3)CC2)cc1C | 3.45 | 2.98 | 2.82
Nc1ncc(Cc2ccc3c(ccc4ccccc43)c2)c(N)n1 | 14.2 | 12.7 | 11.9
Cc1sc(NC(=O)c2ccc([N+](=O)[O-])cc2Cl)c(C(N)=O)c1C | 2.24 | 2.08 | 2.74
CN(C)CCCOc1cccc(NC(=O)Nc2ccc(-c3ccccc3)cc2)c1 | -1.01 | -1.23 | -3.41
Cc1noc(-c2ccccc2)c1CN1CCCC2(CC(C(=O)NCc3cccc(F)c3F)=NO2)C1 (stereo not drawn) | 0.11 | -0.09 | -0.8
CN1CCN(CC(=O)Nc2cccc(-c3ccc(-c4nc5cc(F)ccc5[nH]4)s3)c2)CC1 | 7.26 | 7.42 | 5.89
Cc1[nH]c(C)c(-c2ccc(OCc3cc(C(F)(F)F)cc(C(F)(F)F)c3)nc2)c(=O)c1Br | 10.1 | 10.2 | 2.99
Cc1cccc2nc(-c3ccc(-c4cccc(NC(=O)c5cnccc5C(F)(F)F)c4)cc3)[nH]c12 | 11.2 | 10.4 | 8.19
Cc1ccc(CNC(=O)[C@H](Cc2ccccc2)Nc2cc(C)nc(NCC3CCCCC3)n2)cc1 | 3.25 | 4.57 | 0.14
Cc1cc(C)c(-c2n[nH]c3c2C(c2cccc(Cl)c2)N(Cc2ccco2)C3=O)c(O)c1 (stereo not drawn) | 1.7 | 5.35 | 1.37
Cc1ccc(NC(=O)NC2CCN(c3ccnc4ccccc34)C2)cc1 (stereo not drawn) | 5.83 | 5.57 | 7.34
Cc1[nH]c(C)c(-c2ccc(Oc3ccc(O)cc3)cc2)c(=O)c1Cl | 3.19 | 1.48 | -5.02
CCCNC(=O)C1Cc2c([nH]c3ccc(Br)cc23)C2(CCN(CCc3ccccc3)CC2)N1 (stereo not drawn) | -1.4 | 0.12 | 1.33
CCOC(=O)c1c(SCc2cccc(F)c2F)[nH]c2ccccc2c1=O | 0.37 | -0.99 | 1.97
Cc1cccc2nc(-c3ccc(-c4cccc(CN5CCC(C(N)=O)CC5)c4)cc3)[nH]c12 | 0.21 | -0.52 | -1.72
CN(CC(=O)Nc1cc(C(F)(F)F)ccc1-n1cncn1)Cc1ccc2ccccc2c1 | 2.14 | 1.25 | 1.8
Cc1ccc(Nc2cc(C)nn2-c2nc(C)cc(O)n2)cc1 | 75.4 | 73.6 | 67.6
COc1ccc2nccc(N3CCC(NCc4ccc5c(n4)NC(=O)CS5)CC3)c2n1 | 0.15 | -0.14 | 2.01
COc1cc(NC(=O)/C=C/c2cc(F)cc(F)c2F)cc(OCCN2CCCCC2)c1 | 5.16 | 3.35 | 4.25

Structure (SMILES) | inhibition [1] [%] | inhibition [2] [%] | inhibition [3] [%]
CCCCc1ccc(NC(=O)Nc2ccc3c(c2)CCNCC3)cc1 | 0.82 | 2.05 | 1.65
CCCNC(=O)C1CCN(C(c2ccccc2)c2ccc(Cl)c(Cl)c2)CC1 (stereo not drawn) | 4.42 | 5.75 | 3
Cc1nnsc1C(=O)Nc1cccc(-c2ccc(-c3nc4cc(C(F)(F)F)ccc4[nH]3)cc2)c1 | 1.55 | 2.49 | -1.08
Cc1ccc(Nc2nnc(SCC(=O)Nc3ccc(CN4CCCC4)cc3)s2)cc1 | 0.83 | -0.59 | 0.85
CC(C)(CNC(=O)[C@@H]1CCCN(CCOc2ccc(F)c(F)c2)C1)c1nc(-c2ccc(Cl)c(O)c2)c(-c2ccncc2)[nH]1 | 0.3 | -0.12 | 1.28
O=C(Cc1ccc(NC(=O)c2ccc(O)c(-c3ccc(Cl)c(Cl)c3)c2)cc1)NCc1cccc(C(F)(F)F)c1 | 2.33 | 2.65 | 1.16
CCOc1ccc(C=CC(=O)Nc2ccc3nc(N4CCOCC4)cc(C)c3c2)cc1OC | 10.1 | 9.63 | 4.75
Oc1ccc(-c2cc(COc3ccccc3C(F)(F)F)c(C3=CCNCC3)cc2COc2ccccc2C(F)(F)F)cc1 | 2.69 | 2.67 | -0.12
COc1ccc(-c2onc(C(F)(F)F)c2-c2ccc(Br)cc2)c(O)c1 | 2.09 | 2.27 | 1.56
CN(C)CCOc1ccc(-c2cc(-c3ccnc(N)n3)c(-c3ccc(Cl)c(O)c3)o2)cc1 | 1.34 | 1.5 | 2.71
COc1ccc2nccc([C@@H](O)CN3CCC(NC(=O)/C=C/c4cc(F)cc(Br)c4)CC3)c2c1 | 6.91 | 4.62 | -0.22
CN(CCCNc1ccc(C(=O)Nc2ccc(C(F)(F)F)cc2)cc1[N+](=O)[O-])Cc1ccccc1 | 1.17 | -0.19 | -3.45
CCC(CC)n1cc2c(ccc3nc(N)nc(N)c32)n1 | -1.92 | -0.91 | -4.05
O=C(Nc1ccc(Br)cc1)N(CCN1CCOCC1)CC(O)COCc1ccc(Cl)c(Cl)c1 (stereo not drawn) | 2.07 | 1.38 | -5.49
O=C(NCc1ccccn1)C(c1cc2ccccc2o1)N1CCN(C(c2ccccc2)c2ccccc2)CC1 (stereo not drawn) | 0.6 | 2.14 | 2.55
O=[N+]([O-])c1cccc(NC(=S)N2CCCN(Cc3ccc(Cl)cc3Cl)CC2)c1 | 2.36 | 3.32 | 3.01
Oc1ccc2[nH]c(-c3cccc(F)c3)nc2c1CN1CCC(N2CCCC2)CC1 | 3.47 | 3.65 | 4.9
CCc1cn2c3c(cc(C(=O)N[C@@H](Cc4ccccc4)[C@H](O)CNC4CCOCC4)cc13)N(C)S(=O)(=O)C2 | 0.25 | 1.65 | -0.23
OCCN1CCN(Cc2ccc(-c3ccc(-c4nc5cc(C(F)(F)F)ccc5[nH]4)s3)cc2)CC1 | 5.47 | 4.05 | 4.01
CCOP(=O)(OCC)c1ccc(OC)c(-c2ccc[nH]2)c1 | 4.52 | 2.22 | 1.77
O=C(/C=C/c1ccc(C(F)(F)F)cc1)NCCCCCN1CCCN(C(=O)Nc2cccc(Cl)c2)CC1 | -0.19 | -1.13 | 1.47
O=C(Nc1ccccc1Br)N[C@@H]1CCN(c2ccnc3ccccc23)C1 | 4.02 | 5.95 | 3.01
O=c1cc(NCCCNCc2cccc(OC(F)(F)F)c2)[nH]c2ccccc12 | 2.97 | -3.41 | 4.57
